Data taken from PubChem BioAssay AID1970 (National Center for Advancing Translational Sciences (NCATS), 2009).
Records with an inconclusive call do not appear. Calls of active or inactive are those of the source. Calls come from the whole dose curve; as a rule, active = well fitted inhibition curve with a large enough effect; inconclusive = small, poorly fitted or top-dose-only effect; inactive = flat fitted curve, though single readings scatter.

Molecular target: Dual specificity protein kinase CLK4 (Homo sapiens) (UniProt Q9HAZ1)
Assay: Confirmation Assay for Inhibitors of CDC-like Kinase 4 (Kinase-Glo Assay)
Details: recombinant Clk4, Kinase-Glo ATP depletion luminescence
Protocol: NIH Molecular Libraries Probe Production Centers Network [MLPCN] NIH Chemical Genomics Center [NCGC] MLPCN Grant: 1R03MH084827-01 Assay Submitter (PI): Tom Misteli NCGC Assay Overview: Clk4 (Invitrogen, cat# PV3839) was assayed using ATP and the RS repeat peptide (AnaSpec cat # 61722) as substrates. Following the Clk4 reaction, the remaining ATP levels were detected using Promega Kinase-Glo technology wherein the remaining ATP from the kinase reaction is detected using Ultra-Glo luciferase and D-luciferin which generates a bioluminescence signal from the ATP.
NCGC Assay Protocol Summary: Two uL/well of substrate-buffer solution (100 uM RS peptide, 1 uM ATP, 25 mM Tris pH7.5, 10 mM MgCl2, 0.5 mM EGTA, 2.5 mM DTT, 0.01% Triton X-100 final concentration) was dispensed into 1536-well, assay plates (Greiner, solid white medium-binding plates) with Aurora Discovery BioRAPTR Flying Reagent Dispenser (FRD; Beckton-Dickenson). Using a Kalypsys pin tool equipped with a 1536-pin tool, 23 nL of compound solution was transferred to the assay plate. […] Luminescence was detected with the ViewLux plate reader (Perkin Elmer, Waltham, MA) after 5 min incubation using a 5 second exposure time and 2x binning.

Chain of Dual specificity protein kinase CLK4 (Homo sapiens) (Q9HAZ1 whole entry, looked up): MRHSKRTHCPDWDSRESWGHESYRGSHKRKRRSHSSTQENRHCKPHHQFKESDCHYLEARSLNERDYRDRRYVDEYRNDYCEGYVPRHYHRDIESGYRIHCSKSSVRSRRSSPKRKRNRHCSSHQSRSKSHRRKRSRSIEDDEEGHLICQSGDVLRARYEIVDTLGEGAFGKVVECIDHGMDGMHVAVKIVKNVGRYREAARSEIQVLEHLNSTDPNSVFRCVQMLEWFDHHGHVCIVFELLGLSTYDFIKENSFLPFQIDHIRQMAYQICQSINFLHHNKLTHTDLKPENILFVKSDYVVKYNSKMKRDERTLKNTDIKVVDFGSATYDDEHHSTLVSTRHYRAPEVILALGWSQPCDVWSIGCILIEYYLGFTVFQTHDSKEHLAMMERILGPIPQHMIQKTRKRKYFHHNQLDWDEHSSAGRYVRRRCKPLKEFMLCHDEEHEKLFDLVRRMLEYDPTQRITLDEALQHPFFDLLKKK

Question: `COc1ccc2c(c1)[nH]c1c(C)nccc12` was tested. Which Potency did it give?
Answer: 67.1 nM (active)
